Measured values: PubChem BioAssay (NCATS)
Records with an inconclusive call do not appear. Calls of active or inactive are those of the source. Unless noted, the call rests on the fitted dose curve; in most records, active means well fitted curve in the direction sought with a large enough effect; inconclusive means small, poorly fitted or top-dose-only effect, or another doubt; inactive means no such curve, though single readings can be large; an effect the other way counts as inactive or inconclusive.

Tests used:
[1] = qHTS assay for small molecule disruptors of the mitochondrial membrane potential - 1 hr assay (AID 651754; calls by dose curve; further: on the % scale 0 is the no-effect control and ±100 the full control effect; nearly all actives have a fitted effect of over 35% in size); conditions: series mostly up to 92.2 µM
How it was run: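 HepG2 cells, attached overnight, were exposed to compound for 1 hr at 37C, then stained 30 min with a potentiometric dye. Ratio of red aggregate (590nm) to green monomer (535nm) fluorescence reports membrane potential; collapse shifts signal toward green.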

[2] = qHTS assay for small molecule disruptors of the mitochondrial membrane potential - 5 hr assay (AID 651755; calls by dose curve; further: on the % scale 0 is the no-effect control and ±100 the full control effect; nearly all actives have a fitted effect of over 40% in size); conditions: JC-1-type ratio dye; series mostly up to 92.2 µM
How it was run: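 HepG2 cells (2,000/well), attached overnight, exposed to compound 5 hr at 37C, then Mito-MPS dye 30 min. Fluorescence read for monomers (490/535 nm) and aggregates (540/590 nm).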

[3] = target: Tumor necrosis factor (Homo sapiens) (UniProt P01375); experiment: qHTS assay to identify small molecules that stimulate Tumor Necrosis Factor-alpha (TNF-alpha) secretion (AID 651757; active means well fitted curve in the direction sought with a large enough effect in the signal ratio; the % refers to the signal ratio; further: 0% is about no effect); conditions: Human cells, HTRF 665/615 ratio; series mostly up to 92.2 µM
How it was run: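 THP-1 cells (3000/well) exposed to compounds 17 hrs at 37 C. Secreted TNF-alpha detected by HTRF with cryptate- and XL665-labeled anti-TNF-alpha antibodies after 3 hr at room temperature.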

[4] = qHTS assay to identify small molecules that stimulate interleukin-8 (IL-8) secretion (AID 651758; active means well fitted activation curve with a large enough effect in the signal ratio; the % refers to the signal ratio; further: 0% is about no effect); conditions: HTRF ratio (665/615); series mostly up to 92.2 µM
How it was run: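 THP-1 cells (2000/well) exposed to compound 16 h at 37 C; secreted IL-8 then detected by HTRF with cryptate- and XL665-labelled anti-IL-8 antibody pair after 1-3 h at room temperature.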

[5] = qHTS assay for environmental chemicals that activate the Aryl hydrocarbon Receptor (AhR) signaling pathway (AID 651777); conditions: 1A2-DRE human hepatoma cells, luciferase, 24 h; activation: active compounds read high; further: % of control where 0% means no effect; nearly all actives have a fitted effect of over 15% in size
How it was run: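 Following a 24 hr incubation with test chemicals at 37 C and 5% CO2, 1A2-DRE human hepatoma cells received One-Glo reagent; after 30 min at room temperature, luciferase output reflected CYP1A2 induction via AhR.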

[6] = target: Peroxisome proliferator-activated receptor alpha (Homo sapiens) (UniProt Q07869); experiment: qHTS assay for small molecule agonists of the peroxisome proliferator-activated receptor alpha (PPARalpha) signaling pathway (AID 651778); conditions: PathHunter PPARalpha complementation, chemiluminescence, 6 h; active compounds read high; further: % of control where 0% means no effect
How it was run: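 Enzyme-fragment complementation assay in which ligand-bound PPARalpha translocates and forms an active enzyme that generates chemiluminescence. Cells were plated overnight, exposed to compound for 6 hr at 37 C, and then given detection reagent for 60 min at room temperature.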

[7] = qHTS assay for small molecule agonists of the antioxidant response element (ARE) signaling pathway measured by Nrf2-dependant transcriptional activity (AID 720636; active means well fitted curve in the direction sought with a large enough effect in the repeat runs; an effect the other way counts as inactive or inconclusive;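 further: HepG2 cells with an ARE-driven luciferase reporter; % of control where 0% means no effect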); conditions: ARE-luc HepG2, Nrf2 luciferase reporter, 16 h; series mostly up to 92.4 µM
How it was run: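 ONE-Glo luminescence, read 30 min after reagent addition at room temperature, reflected ARE reporter activity in HepG2 cells that had been incubated with compound for 16 hr at 37 C in 1% dialyzed FBS.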

[8] = qHTS assay for small molecule antagonists of the retinoid-related orphan receptor gamma (ROR-gamma) signaling pathway - cell viability counter screen (AID 720652; active means well fitted curve in the direction sought with a large enough effect in the repeat runs; an effect the other way counts as inactive or inconclusive;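 further: compound exposure lasted 16 hr before ATP read; on the % scale 0 is the no-effect control and ±100 the full control effect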); conditions: RORgamma reporter cell line viability counter screen; series mostly up to 92.2 µM
How it was run: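 CHO cells carrying TET-inducible ROR and RORE-luciferase reporter, plated 5 hr, then dosed with compound plus doxycycline. After 16 hr at 37 C, viability read as intracellular ATP by CellTiter-Glo luminescence.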

[9] = qHTS assay for small molecule agonists of the antioxidant response element (ARE) signaling pathway measured by Nrf2-dependant transcriptional activity - cell viability counter screen (AID 720653; active means well fitted curve in the direction sought with a large enough effect in the repeat runs; an effect the other way counts as inactive or inconclusive; further: on the % scale 0 is the no-effect control and ±100 the full control effect); conditions: ARE-bla HepG2 viability, CellTiter-Glo ATP luminescence, 16 h; active compounds read low
How it was run: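 ARE-bla HepG2 cells treated with compounds for 16 h at 37C; this counter screen measures viability as intracellular ATP by CellTiter-Glo luminescence after 30 min at room temperature.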

[10] = qHTS assay for cell viability of HEK293 cells (AID 743288); conditions: ATP luminescence (CellTiter-Glo), 18 h, active compounds read low; further: on the % scale 0 is the no-effect control and ±100 the full control effect; nearly all actives have a fitted effect of over 50% in size
How it was run: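 Parental HEK293 cells, 2,000 per well, preincubated at least 5 h at 37 C, then exposed to compounds in DMSO for 18 h at 37 C. Viability by CellTiter-Glo ATP luminescence after 30 min at room temperature.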

[11] = target: Nuclear receptor subfamily 1 group I member 2 (Rattus norvegicus) (UniProt Q9R1A7); experiment: qHTS assay for small molecule activators of the rat pregnane X receptor (rPXR) signaling pathway (AID 651751; call rule not given here; further: 0% is about no effect); conditions: rPXR reporter cells, luciferase (One-Glo), 24 h
[12] = qHTS assay for small molecule activators of the human pregnane X receptor (PXR) signaling pathway (AID 720659; call rule not given here; further: 0% is about no effect); conditions: DPX-2 HepG2 CYP3A4-luciferase, 24 h; series mostly up to 92.3 µM
[13] = target: Nuclear receptor ROR-gamma (Homo sapiens) (UniProt P51449); experiment: qHTS assay for small molecule antagonists of the retinoid-related orphan receptor gamma (ROR-gamma) signaling pathway (AID 651802); conditions: ROR-gamma antagonist cell reporter assay; series mostly up to 92.2 µM;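 further: luciferase reporter luminescence driven by ROR response element; on the % scale 0 is the no-effect control and ±100 the full control effect; nearly all actives have a fitted effect of over 60% in size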
How it was run: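 CHO cells with TET-inducible ROR-gamma and RORE-luciferase reporter, dosed then doxycycline-induced. After 16 h at 37C, One-Glo luminescence read; decreased signal indicates antagonism.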

[14] = qHTS assay for cell viability of the p53RE-bla HCT-116 cell line (AID 743292); conditions: p53RE-bla HCT-116 viability, ATP luminescence, 16 h; series mostly up to 95 µM; further: on the % scale 0 is the no-effect control and ±100 the full control effect; nearly all actives have a fitted effect of over 55% in size
How it was run: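 After plating at 4,000 cells per well and a 5 h rest at 37 C, HCT-116 cells carrying p53RE-bla received test chemicals in DMSO. Sixteen hours later at 37 C, CellTiter-Glo was added and luminescence recorded following 30 min at room temperature.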

Chain of Peroxisome proliferator-activated receptor alpha (Homo sapiens) (Q07869 whole entry, looked up, the tested form may be a part): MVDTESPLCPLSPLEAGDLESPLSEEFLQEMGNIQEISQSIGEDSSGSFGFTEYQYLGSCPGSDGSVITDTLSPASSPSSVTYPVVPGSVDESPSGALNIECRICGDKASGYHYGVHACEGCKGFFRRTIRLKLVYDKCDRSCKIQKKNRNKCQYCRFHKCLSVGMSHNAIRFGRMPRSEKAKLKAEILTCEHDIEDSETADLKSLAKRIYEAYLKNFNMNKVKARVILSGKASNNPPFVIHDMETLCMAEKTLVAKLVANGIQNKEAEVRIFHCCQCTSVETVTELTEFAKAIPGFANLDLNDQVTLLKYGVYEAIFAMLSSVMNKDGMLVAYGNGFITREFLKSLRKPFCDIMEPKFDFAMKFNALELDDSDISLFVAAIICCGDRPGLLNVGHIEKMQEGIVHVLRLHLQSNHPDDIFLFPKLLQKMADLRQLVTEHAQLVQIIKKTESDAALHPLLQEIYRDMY
Chain of Tumor necrosis factor (Homo sapiens) (P01375 whole entry, looked up): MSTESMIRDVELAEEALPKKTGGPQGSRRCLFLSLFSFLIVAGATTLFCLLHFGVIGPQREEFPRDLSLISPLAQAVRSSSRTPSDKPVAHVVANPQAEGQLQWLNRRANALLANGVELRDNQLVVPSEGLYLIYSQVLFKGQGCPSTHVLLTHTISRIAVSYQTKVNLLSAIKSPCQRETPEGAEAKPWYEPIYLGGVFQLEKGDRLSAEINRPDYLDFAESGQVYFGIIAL
Chain of Nuclear receptor ROR-gamma (Homo sapiens) (P51449 whole entry, looked up): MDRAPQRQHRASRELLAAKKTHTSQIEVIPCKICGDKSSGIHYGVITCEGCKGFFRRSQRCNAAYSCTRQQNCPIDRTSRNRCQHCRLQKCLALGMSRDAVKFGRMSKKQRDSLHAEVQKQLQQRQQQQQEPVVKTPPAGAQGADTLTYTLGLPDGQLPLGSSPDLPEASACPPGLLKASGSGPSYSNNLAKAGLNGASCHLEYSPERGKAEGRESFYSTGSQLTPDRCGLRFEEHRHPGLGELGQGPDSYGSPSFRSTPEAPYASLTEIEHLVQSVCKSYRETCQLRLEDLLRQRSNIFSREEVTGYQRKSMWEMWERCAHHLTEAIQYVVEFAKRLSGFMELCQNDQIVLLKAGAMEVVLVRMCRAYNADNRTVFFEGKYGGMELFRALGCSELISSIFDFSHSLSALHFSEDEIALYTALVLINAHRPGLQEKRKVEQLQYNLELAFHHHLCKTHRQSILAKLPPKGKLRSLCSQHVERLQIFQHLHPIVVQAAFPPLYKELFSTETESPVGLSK
Chain of Nuclear receptor subfamily 1 group I member 2 (Rattus norvegicus) (Q9R1A7 whole entry, looked up): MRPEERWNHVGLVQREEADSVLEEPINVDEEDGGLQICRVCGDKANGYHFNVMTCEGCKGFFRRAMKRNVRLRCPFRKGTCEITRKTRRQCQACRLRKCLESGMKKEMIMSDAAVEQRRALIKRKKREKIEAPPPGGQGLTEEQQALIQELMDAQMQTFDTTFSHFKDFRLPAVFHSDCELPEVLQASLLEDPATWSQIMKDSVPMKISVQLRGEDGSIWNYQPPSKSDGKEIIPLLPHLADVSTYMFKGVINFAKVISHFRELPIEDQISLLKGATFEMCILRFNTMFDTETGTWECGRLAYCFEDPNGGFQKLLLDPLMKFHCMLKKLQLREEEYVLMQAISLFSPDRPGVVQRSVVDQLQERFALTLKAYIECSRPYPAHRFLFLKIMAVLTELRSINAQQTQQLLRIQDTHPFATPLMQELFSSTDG

Cc1ccc(N(C)C)cc1
inactive: Potency [1] | Potency [2] | Potency [3] | Potency [4] | activation [5] 6.07% | max response [6] 2.84% | outcome [7] | Potency [8] | max response [9] -14.6% | max response [10] -14.6% | max response [11] 1.14% | outcome [12]

NCCCCCCN
inactive: Potency [1] | Potency [2] | Potency [3] | activation [5] 0.0666% | max response [6] -4.8% | Potency [13] | outcome [7] | Potency [8] | max response [9] -0.206% | max response [10] 10.3% | max response [11] 2.77% | outcome [12]

CC(=O)c1cc(C)oc1C
inactive: Potency [1] | Potency [2] | Potency [3] | activation [5] 0.74% | max response [6] -8.47% | Potency [13] | outcome [7] | Potency [8] | max response [9] 1.5% | max response [11] 1.56% | outcome [12]

Nc1ccccc1S(=O)(=O)O
inactive: Potency [1] | Potency [2] | Potency [3] | activation [5] -0.162% | max response [6] -3.61% | Potency [13] | outcome [7] | Potency [8] | max response [9] -0.944% | max response [10] -1.86% | Potency [14] | max response [11] -0.431% | outcome [12]

CCNS(=O)(=O)c1ccc(C)cc1
inactive: Potency [1] | Potency [2] | Potency [3] | activation [5] -1.7% | max response [6] -3.34% | Potency [13] | outcome [7] | Potency [8] | max response [9] -1.66% | max response [10] -4.78% | Potency [14] | max response [11] 2.12% | outcome [12]

CC(C)(O)CCC(C)(C)O
inactive: Potency [1] | Potency [2] | Potency [3] | activation [5] 1.58% | max response [6] -3.81% | Potency [13] | outcome [7] | Potency [8] | max response [9] -2.27% | max response [10] 2.13% | Potency [14] | max response [11] 3.24% | outcome [12]

CCCCC(C=O)CC (configuration not stated)
inactive: Potency [1] | Potency [2] | Potency [3] | activation [5] 0.316% | max response [6] -5.44% | Potency [13] | outcome [7] | Potency [8] | max response [9] 4.13% | max response [10] -9.34% | max response [11] -0.0559% | outcome [12]

O=Cc1ccccc1Cl
inactive: Potency [1] | Potency [2] | Potency [3] | activation [5] -0.0176% | max response [6] -3.69% | Potency [13] | outcome [7] | Potency [8] | max response [9] -4.5% | max response [10] -11.9% | Potency [14] | max response [11] -0.844% | outcome [12]

CCC1CO1 (configuration not stated)
inactive: Potency [1] | Potency [2] | Potency [3] | activation [5] 0.0109% | max response [6] -1.3% | Potency [13] | outcome [7] | Potency [8] | max response [9] 1.19% | max response [10] 4.98% | Potency [14] | max response [11] 4.08% | outcome [12]

CC(CCl)OC(C)CCl (configuration not stated)
inactive: Potency [1] | Potency [2] | Potency [3] | Potency [4] | max response [6] 4.09% | outcome [7] | Potency [8] | max response [9] 6.29% | Potency [14] | max response [11] 2.99% | outcome [12]

CCCCOCCOCCSC#N
inactive: Potency [1] | Potency [2] | Potency [3] | activation [5] -0.297% | max response [6] 0.043% | Potency [13] | outcome [7] | Potency [8] | max response [9] -6.26% | max response [10] 5.15% | max response [11] -2.98% | outcome [12]

C=C(C)OC(C)=O
inactive: Potency [1] | Potency [2] | Potency [3] | activation [5] -1.07% | max response [6] -3.39% | Potency [13] | outcome [7] | Potency [8] | max response [9] 7.41% | max response [10] -0.625% | max response [11] -1.49% | outcome [12]

CCCCCO
inactive: Potency [1] | Potency [2] | Potency [3] | activation [5] 0.0119% | max response [6] -2.11% | Potency [13] | outcome [7] | Potency [8] | max response [9] 3.66% | max response [10] 0.87% | Potency [14] | max response [11] -1.89% | outcome [12]

FC(F)(F)c1cccc(Cl)c1
inactive: Potency [1] | Potency [2] | Potency [3] | activation [5] -0.497% | max response [6] -9.21% | Potency [13] | outcome [7] | Potency [8] | max response [9] -9.33% | max response [10] -5.31% | max response [11] -6.22% | outcome [12]
